# Most compounds without a hit are left out; they make up all but 19% or so of the library.
# ELG1 repair inh: blocks ELG1-dependent DNA repair in HEK293T cells; 2.3% of 330,000 active; Potency, µM (series often up to 46.1 µM), usual class: inhibitors; HEK293T ELG1-luciferase reporter, luminescence, 16 h; DNA damage induced by 5-fluorouridine; AID 504467; further: nearly all actives have a fitted effect of over 55% in size
#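 In this reporter screen, reduction of luminescence relative to DMSO vehicle indicated activity. Compounds and 5-fluorouridine were added together to 2,000 cells per well, incubated for 16 hr at 37 °C, then developed with ONE-Glo.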
# HT1080NT lethal: kills 2HG-producing HT-1080-NT fibrosarcoma cells. HT-1080-NT fibrosarcoma viability, CellTiter-Glo ATP luminescence, 48 h. Potency, µM (series often up to 46.1 µM), most hits filed as cytotoxic. 1.6% of 360,000 active. AID 686970;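 further: NT is the 2HG producing partner of a matched IDH1 knockdown line; nearly all actives have a fitted effect of over 55% in size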
#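 Luminescent CellTiter-Glo readout after 48 hours of compound exposure at 37 degrees C defined viability of HT-1080-NT cells. Activity was normalized to DMSO wells and cell-free media wells; concentration-response curves were fitted and assigned curve classes.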
# DT40 TDP1 CPT: DT40-hTDP1 cell growth loss with CPT; chicken DT40 Tdp1-/-;hTDP1 cells + 20 nM CPT, ATP luminescence, 48 h; Potency, µM (top dose mostly 46.2 µM), usual class: inhibitors; 12% of 420,000 active; further: nearly all actives have a fitted effect of over 55% in size
#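 Chicken DT40 Tdp1-/- cells stably complemented with human TDP1 were seeded at 400 cells/well in medium containing 20 nM camptothecin, exposed to pin-transferred compounds, and grown at 37 °C for at least 48 hr. Viability was read as ATP luminescence.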
# IL1B secr inh: blocks inflammasome-driven IL-1 beta release | 4.7% of 360,000 active | activity change, % at 57.5 µM | THP-1 LPS/ATP IL-1B secretion, AlphaLISA, 16 h; active compounds read low; in the data active means activity change below about -50%; inconclusive means mostly about -30% to -49%
#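 Secreted IL-1B measured by AlphaLISA bead assay after 16 h compound exposure of THP-1 cells; compounds (final up to 57.5 uM) added 1 h before LPS (250 ng/mL) and ATP (1.25 mM) stimulation; lower signal means less secretion.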
# HT1080 IDH1KD tx: HT-1080 IDH1 knockdown cell toxicity (counter line); HT-1080 IDH1 knockdown viability, ATP luminescence, 48 h; Potency, µM (highest dose often 46.1 µM), hits mostly cytotoxic; 2% of 360,000 active
#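 Luminescent ATP read-out (CellTiter-Glo, 10 min at room temperature) after 48 h compound exposure at 37 °C gave viability of IDH1-knockdown HT-1080 cells. Activity was normalised to DMSO and cell-free wells, then fitted as concentration-response curves.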
# DT40 TDP1 no CPT: qHTS for Inhibitors of human tyrosyl-DNA phosphodiesterase 1 (TDP1): qHTS in cells in absence of CPT | DT40 Tdp1-/- hTDP1 cells, no CPT, ATP luminescence, 48 h | Potency, µM (top dose mostly 46.2 µM), hits mostly inhibitors | 15% of 420,000 active; further: nearly all actives have a fitted effect of over 55% in size
#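 No-CPT arm: Tdp1-/-;hTDP1 DT40 cells (400/well) plus compounds, incubated ≥48 hr at 37 °C. Readout CellTiter-Glo luminescence.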
# A number is an active result; . = inactive; ? = inconclusive; / = no result shown; ! = a repeat was not active; [ ] = remark or other dose. Unless noted, the call rests on the fitted dose curve; in most records, active means well fitted curve in the direction sought with a large enough effect; inconclusive means small, poorly fitted or top-dose-only effect, or another doubt; inactive means no such curve, though single readings can be large; an effect the other way counts as inactive or inconclusive.
SMILES,ELG1 repair inh,HT1080NT lethal,DT40 TDP1 CPT,IL1B secr inh,HT1080 IDH1KD tx,DT40 TDP1 no CPT
Cc1ccc2oc(C(=O)Nc3ccc(S(=O)(=O)Nc4nc(C)cc(C)n4)cc3)cc(=O)c2c1,/,/,.,/,/,.
COc1cc(CN2CCc3ccc(NC(=O)CCc4ccccc4OC)cc3C2)ccc1O,.,?,?,.,.,?
CCN(C(=O)Cn1cnc2c1c(=O)n(C)c(=O)n2C)C1CCCCC1,.,.,.,.,.,.
Oc1c(Br)cc(Br)cc1C=NCc1ccc(F)cc1,.,?,?,.,?,?
CC1(C(=O)NCCC#N)CCN1C(=O)CC(c1ccccc1)c1ccccc1 (centres undefined),/,.,.,-50,.,?
Cc1onc(-c2ccccc2)c1C(=O)NNC(=S)NC(=O)/C=C/c1ccccc1,.,.,21µM,.,?,18µM
CCOC(=O)C1=NNC(C(=O)c2ccc(C)cc2)C1c1ccc(OC)cc1 (centres undefined),.,.,?,.,.,?
NC(Cc1ccc(C(F)(F)F)cc1)c1csc(Nc2ccc(C(=O)NCc3ccco3)cn2)n1 (centres undefined),/,12µM,15µM,.,7.3µM,?
COc1ccc(-c2cc(C(=O)Nc3c(C)nn(Cc4ccccc4Cl)c3C)no2)cc1OC,23µM,.,?,.,.,?
CC1CCN(C(=O)CCNS(=O)(=O)c2ccc(Br)cc2)CC1,.,.[9.24 µM],.,.,.,.
Cc1ccc(S(=O)(=O)/C(C#N)=C/c2c(N3CCN(Cc4ccccc4)CC3)nc3ccccn3c2=O)cc1,.,.,.,.,.,.
CC1Cc2ccccc2N1S(=O)(=O)c1cccc(C(=O)NC2CC2)c1 (centres undefined),?,?,18µM,.,?,13µM
CCOC(=O)c1scc(-c2ccccc2)c1S(=O)(=O)N1CCN(c2ccc(Cl)cc2)CC1,/,/,?,/,/,13µM
CCCCc1nn2c(=O)cc(COC(=O)c3ccccc3NC(=O)c3cccs3)nc2s1,/,/,.,/,/,.
CCOc1ccc(C(=O)Nc2c(C(=O)c3ccccc3)oc3ccccc23)cc1,/,/,.,/,/,.
Cc1cc(C)cc(NC(=S)NCCSc2ccc(Cl)cc2)c1,.,?,?,-202,?,21µM
CCC1=C(OC(=O)N(CC)CC)N2C(=O)OC(=NCC(=O)OC)[C@]2(Cc2ccccc2)[C@H]2C1=CC[C@H]1C(=O)N(c3ccccc3)C(=O)[C@H]12,?,.,?,.,.,?
Cc1ccc(CC(=O)Nc2ccccc2N2CCOCC2)cc1C,.,.,16µM,.,.,?
CCN(C[C@H]1N[C@@](C)(C(=O)OC)[C@H]2C(=O)N(C)C(=O)[C@@H]12)C(=O)C1CCCCC1,.,.,.,.,.,.
Cc1nc(CS(=O)c2ccc(Cl)cc2)cc(NCc2ccc(Cl)cc2Cl)n1 (centres undefined),.,?,15µM,-77,?,21µM
C/C(=N/OC(=O)c1c(-c2ccccc2Cl)noc1C)c1cnccn1,.,.,.,.,.,?
CCCC1(C(=O)OCC)NC(c2ccco2)C2C(=O)N(C)C(=O)C21 (centres undefined),.,.,.,.,.,.
COc1cccc(C(c2sc3nc(-c4ccco4)nn3c2O)N2CCN(C)CC2)c1 (centres undefined),/,/,.,/,/,.
CCOc1ccc(Oc2ccccc2NC(=O)CSCC(=O)Nc2cc(C)on2)cc1,.,?,23µM,.,?,13µM
O=c1cc(N/N=C/c2ccccc2)[nH]c(=O)[nH]1,/,3.66µM,4.11µM,-99.1,7.31µM,4.61µM
SMILES,ELG1 repair inh,HT1080NT lethal,DT40 TDP1 CPT,IL1B secr inh,HT1080 IDH1KD tx,DT40 TDP1 no CPT
O=Nc1c(O)n(Cc2ccc(Cl)cc2Cl)c2ccccc12,.,?,.,-58,?,.
CCOCCCn1c(SCC(=O)Nc2ccccc2CC)nc2ccccc2c1=O,/,/,16µM,/,/,16µM
COc1ccc(OC)c(S(=O)(=O)N2CCN(c3c(C)cccc3C)CC2)c1,.,.,.,.,.,.
COc1ccc(C(CNC(=O)c2ccc(-c3ccccc3Cl)o2)N2CCOCC2)cc1 (centres undefined),.,.,23µM,-76,.,16µM
COc1ccc2cc(CNCc3nonc3C)c(N3CCCC(CO)C3)nc2c1 (centres undefined),/,/,.[9.04 µM],/,/,.
C=CCNC(=O)C1CCN(S(=O)(=O)c2ccc(Br)cc2)CC1,.,.,?,.,.,16.4µM
CC(=O)Nc1ccc(NC(=O)CSc2ccc(-c3ccc(-n4ccnc4)cc3)nn2)cc1,?,.,?,.,.,.
C[C@@H]1CN([C@H](C)CO)S(=O)(=O)c2ccc(Br)cc2O[C@@H]1CN(C)C(=O)Nc1ccc(C(F)(F)F)cc1,/,?,21µM,-70,?,?
CCOc1cc(CNC(=O)Cn2ncn3c(cc4cc(F)ccc43)c2=O)cc(OCC)c1OCC,/,/,.,/,/,.
CCc1ccc(-c2csc(NC(=O)C3=NN(c4ccccc4)C(=O)CC3)n2)cc1,?,?,?,.,?,26µM
Nc1cc(S(=O)(=O)Nc2ccc(Br)cc2)ccc1Cl,?,.,?,-68.9,?,?
NNCCc1ccccc1,?,.,?,.,.,13µM!
COC(=O)c1c(NC(=O)COC(=O)CNC(=O)c2cccc(OC(F)F)c2)sc(C)c1C,/,.,.,.,.,.
FC(F)(F)c1ccccc1-c1ccc2ncnc(NCc3cccs3)c2c1,/,/,23µM,/,/,?
Cc1ccc(-c2nc(CS(=O)(=O)CC(=O)N3CCc4ccccc4C3)c(C)o2)cc1,?,.,18µM,.,.,21µM
COc1ccc2[nH]c(=O)c(CN(Cc3nnnn3Cc3ccccc3)CC3CCCO3)cc2c1 (centres undefined),?,.,11.6µM,?,.[9.24 µM],?
Cn1c(CCNC(=O)c2ccco2)nc2cc(NS(=O)(=O)c3ccccc3)ccc21,?,.,21µM,.,.,?
CCCn1c(NCc2ccccc2NS(=O)(=O)c2ccc(C)cc2)nc2ccccc21,?,?,?,.,?,16µM
CCNC(=S)NNC(=O)c1cc(-c2ccccc2C)nc2ccccc12,.,?,.,.,?,.
Cc1ccc(S(=O)(=O)Nc2nnc(C3CCCCC3)s2)cc1,.,.,.,.,.,.
Cc1nc2ccccn2c1-c1ccnc(=S)[nH]1,.,.,5.8µM,.,.,23µM
Cc1ccc(OCC(=O)N(Cc2ccc(N(C)C)cc2)CC2CCCO2)cc1C (centres undefined),/,/,15µM,/,/,15µM
CCc1nc2c(OCc3ccccc3C(=O)OC)cccn2c1N(C)C(=O)Nc1ccccc1OC,/,.,?,.,.,?
